Source: PubChem
CD40 NFkB inh: CD40 pathway inhibition in BL2 cells; BL2 NF-kB luciferase reporter, CD40L-induced, 4 h; inhibition, % at 10 µM; actives 0.94% (n = 83,000);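 active means mean inhibition of at least 50% with a set share of replicates also reaching that level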;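 further: 0% = neutral control wells and 100% = IKK inhibitor VII at 50 µM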
Starred values were filed as active, the others as inactive; [ ] = remark or other dose. This excerpt belongs to a sample that is enriched for hits.

How did COc1cc(C(=O)NNC(=O)/C=C/c2ccccc2)cc(OC)c1OC do in these assays?
CD40 NFkB inh: -8.8

How did O=C(O)c1ccc([N+](=O)[O-])cc1 do in these assays?
CD40 NFkB inh: 6.4

Results for O=C1CCCN1c1ccc(S(=O)(=O)Nc2ccc3c(c2)OCCO3)cc1 ?
CD40 NFkB inh: 18.7

What do the screens show for `Cc1ccc(OCc2cc(C(=O)N3CCc4sccc4C3)no2)cc1C`?
CD40 NFkB inh: 37.8*

What do the screens show for `CC(=NNC(=S)N1CC2CCC(CC2)C1)c1cnccn1`?
CD40 NFkB inh: 26.1

How did CCCNC(=O)NC[C@H]1[C@H](c2ccc(C3=CCCC3)cc2)[C@@H](CO)N1C(C)=O do in these assays?
CD40 NFkB inh: 1.5

How did CC(C)NC(=O)N(C)C[C@H]1Oc2ccc(N(C)C)cc2C(=O)N(C)C[C@@H]1C do in these assays?
CD40 NFkB inh: 5.8

What do the screens show for `Cc1ccccc1-c1ccc(C2[C@H]3CNC[C@@H]2N3Cc2cccnc2)cc1` (some centres undefined)?
CD40 NFkB inh: 2.7[25 µM]

How did N#C[C@H]1[C@@H](c2ccc(C#Cc3ccccc3F)cc2)[C@@H](CO)N1C(=O)C1CCOCC1 do in these assays?
CD40 NFkB inh: 15.3

What do the screens show for `CO[C@@H](CN(C)S(=O)(=O)c1ccc(Cl)cc1)[C@@H](C)CN(Cc1ccccc1Cl)[C@H](C)CO`?
CD40 NFkB inh: 2.3

What do the screens show for `C[C@@H]1CN([C@H](C)CO)C(=O)c2c(c3ccccc3n2C)-c2ccccc2CO[C@@H]1CN(C)CC1CC1`?
CD40 NFkB inh: 22.5

What do the screens show for `COc1nnc(-c2ccc(C)c(S(=O)(=O)NCC3CCCO3)c2)c2ccccc12` (centres undefined)?
CD40 NFkB inh: -0.1

How did CC(=O)c1ccc(NC(=O)c2noc3c2CCC3)cc1 do in these assays?
CD40 NFkB inh: 57.5*

Results for CN1CCN(C(=O)C[C@@H]2CC[C@@H]3[C@@H](COc4ccc(NC(=O)c5cccs5)cc4C(=O)N3C)O2)CC1 ?
CD40 NFkB inh: -15.7[25 µM]

What do the screens show for `CO[C@H]1CN(C)C(=O)c2ccc(NC(=O)C3CCCC3)cc2OC[C@@H](C)N(CC2CC2)C[C@@H]1C`?
CD40 NFkB inh: 0.3

What do the screens show for `C[C@@H]1CN([C@@H](C)CO)C(=O)c2c(c3ccccc3n2C)-c2ccccc2CO[C@@H]1CN(C)S(=O)(=O)c1ccc([N+](=O)[O-])cc1`?
CD40 NFkB inh: 30.9[25 µM]

What do the screens show for `C[C@H](CO)N1C[C@H](C)[C@@H](CN(C)Cc2ccc(Cl)c(Cl)c2)OCCCC[C@H](C)Oc2ccc(NS(=O)(=O)c3cccs3)cc2C1=O`?
CD40 NFkB inh: 50.6*[25 µM]

Results for Cc1ccc(S(=O)(=O)N[C@@H]2CC[C@@H](CC(=O)NCc3ccncn3)O[C@@H]2CO)cc1 ?
CD40 NFkB inh: 9.7[25 µM]

Results for COc1ccc(S(=O)(=O)Nc2ccc3c(c2)C(=O)N([C@@H](C)CO)C[C@H](C)[C@@H](CN(C)Cc2ccc(C(F)(F)F)cc2)OCCCC[C@@H](C)O3)cc1 ?
CD40 NFkB inh: 76.2*[25 µM]

What do the screens show for `c1ccc(-c2ccccn2)nc1`?
CD40 NFkB inh: 2.0

What do the screens show for `O=C(O)CC/C=C/CC1COC(c2ccccc2Cl)OC1c1ccccc1O` (centres undefined)?
CD40 NFkB inh: -17.7[25 µM]

How did O=C(Nc1nnc(C2CC2)s1)C1CC(=O)N(c2ccc3c(c2)OCCO3)C1 (centres undefined) do in these assays?
CD40 NFkB inh: 51.2*

What do the screens show for `COCCCNC(=O)c1ccc([N+](=O)[O-])c(Cl)c1`?
CD40 NFkB inh: 20.7

Results for Cc1ccc(-c2cc(C(=O)N3CCOCC3)c3ccccc3n2)o1 ?
CD40 NFkB inh: -10.8

Results for NC(=O)c1ccccc1NS(=O)(=O)c1ccc(S(=O)(=O)N2CCCC2)cc1 ?
CD40 NFkB inh: 4.5

What do the screens show for `C[C@H](CO)N1C[C@H](C)[C@H](CN(C)CC2CCCCC2)OCCCC[C@H](C)Oc2ccc(NC(=O)Nc3ccc(C(F)(F)F)cc3)cc2C1=O`?
CD40 NFkB inh: 76.1*[25 µM]

What do the screens show for `CC1=C(SCCO)C(=O)c2ccccc2C1=O`?
CD40 NFkB inh: 91.2*[25 µM]

Results for O=C(CC(=O)c1ccccc1)c1ccccc1 ?
CD40 NFkB inh: -74.0

What do the screens show for `CN1CCN(C(=O)C[C@@H]2C[C@@H]3c4cc(NS(C)(=O)=O)ccc4O[C@@H]3[C@@H](CO)O2)CC1`?
CD40 NFkB inh: -2.9[25 µM]

What do the screens show for `COc1cccc(CN(C)C[C@H]2OCc3ccccc3-c3c(n(C)c4ccccc34)C(=O)N([C@H](C)CO)C[C@H]2C)c1`?
CD40 NFkB inh: 19.4

Results for O=C(N/N=C/c1ccc([N+](=O)[O-])o1)C1CCCC1 ?
CD40 NFkB inh: -2.3

Results for N#C[C@H]1[C@@H](c2ccc(C3=CCCC3)cc2)[C@H](CO)N1C(=O)NC1CCCCC1 ?
CD40 NFkB inh: 1.6[25 µM]

Results for COc1cc(OC)cc(C(=O)OCC(=O)c2cc(C)n(CC3CCCO3)c2C)c1 (centres undefined) ?
CD40 NFkB inh: -26.8

How did C[C@H]1CN([C@@H](C)CO)S(=O)(=O)c2ccc(-c3ccncc3)cc2O[C@@H]1CN(C)S(C)(=O)=O do in these assays?
CD40 NFkB inh: 0.7[25 µM]

How did COc1ccc(S(=O)(=O)Nc2ccc3c(c2)C(=O)N([C@H](C)CO)C[C@H](C)[C@H](CN(C)Cc2ccc(C(F)(F)F)cc2)OCCCC[C@H](C)O3)cc1 do in these assays?
CD40 NFkB inh: 37.1[25 µM]

How did C[C@@H]1CN([C@H](C)CO)C(=O)c2c(c3ccccc3n2C)-c2ccccc2CO[C@@H]1CN(C)S(=O)(=O)c1ccc([N+](=O)[O-])cc1 do in these assays?
CD40 NFkB inh: 22.1[25 µM]

Results for O=C(CN1CCCCCC1)N1c2ccccc2C=Cc2ccccc21 ?
CD40 NFkB inh: 24.6

What do the screens show for `CCC(=O)N1[C@H](C(=O)N(C)C)[C@@H](CO)[C@@H]2Cn3c(ccc(-c4ccccc4)c3=O)[C@@H]21`?
CD40 NFkB inh: -1.0[25 µM]

What do the screens show for `C[C@H](CO)N1C[C@H](C)[C@H](CN(C)Cc2ccc(C(F)(F)F)cc2)OCc2ccccc2-c2ccccc2C1=O`?
CD40 NFkB inh: 14.6

How did O=C(c1ccc(-c2ccc(Cl)cc2)o1)N1CCN(c2ccc([N+](=O)[O-])cc2Cl)CC1 do in these assays?
CD40 NFkB inh: 48.6*

Results for Cc1noc(C)c1NC(=O)N[C@H]1C=C[C@H](CC(=O)Nc2ccc(-c3ccccc3)cc2)O[C@H]1CO ?
CD40 NFkB inh: -3.7[25 µM]

How did C[C@H](CO)N1C[C@H](C)[C@H](CN(C)S(=O)(=O)c2cccc(F)c2)OCc2ccccc2-c2c(n(C)c3ccccc23)C1=O do in these assays?
CD40 NFkB inh: -3.5

How did Cc1cccc(-n2nnnc2SCC(=O)NC2CCCC2)c1 do in these assays?
CD40 NFkB inh: 5.0

How did COc1ccc(S(=O)(=O)N(C)C[C@H]2Oc3ccc(NC(=O)Nc4ccc(C(F)(F)F)cc4)cc3C(=O)N([C@@H](C)CO)C[C@@H]2C)cc1 do in these assays?
CD40 NFkB inh: 73.8*[25 µM]

Results for COc1ccc(-c2ccc3n(c2=O)C[C@H]2[C@H](CO)[C@@H](C(=O)Nc4ccccc4)[C@@H]3N2C)cc1 ?
CD40 NFkB inh: -8.1[25 µM]

How did CN(C)CC(=O)NC[C@H]1N[C@@H](CO)[C@H]1c1ccc(-c2cccc(C#N)c2)cc1 do in these assays?
CD40 NFkB inh: 2.1[25 µM]

Results for C[C@H]1CN([C@@H](C)CO)C(=O)c2cccc(NC(=O)C3CCOCC3)c2O[C@H]1CN(C)Cc1ccncc1 ?
CD40 NFkB inh: -10.9[25 µM]

How did CC12C=CC(=O)C=C1CCC1C3CCC(O)(C(=O)CO)C3(C)CC(O)C12F (centres undefined) do in these assays?
CD40 NFkB inh: 27.9

Results for N#C[C@H]1[C@H](c2ccc(C#Cc3ccccc3F)cc2)[C@@H](CO)N1C(=O)C1CC1 ?
CD40 NFkB inh: 50.4*[25 µM]

What do the screens show for `N#C[C@@H]1[C@H](c2ccc(C#Cc3ccccc3F)cc2)[C@H](CO)N1C(=O)C1CCCC1`?
CD40 NFkB inh: 0.8

What do the screens show for `COc1cc2c(cc1OC)[C@@H]1Cc3ccc(OC)c(OC)c3CN1CC2`?
CD40 NFkB inh: 2.7

Results for O=C(c1cccnc1)N1C[C@@H]2[C@H](c3ccccc31)[C@@H](CO)N2C(=O)C1CCCCC1 ?
CD40 NFkB inh: -1.3

Results for CCc1nnc(NS(=O)(=O)c2ccc(Nc3ccc([N+](=O)[O-])c4nonc34)cc2)s1 ?
CD40 NFkB inh: 16.1

What do the screens show for `C[C@@H]1CN([C@H](C)CO)C(=O)c2c(c3ccccc3n2C)-c2ccccc2CO[C@@H]1CN(C)S(=O)(=O)c1ccccc1`?
CD40 NFkB inh: 7.9
